# In PubChem BioAssay AID2289 (National Center for Advancing Translational Sciences (NCATS), 2010):
# The campaign covered roughly 340,000 compounds. About 3,300 (0.97%) were called active. Another 9% or so got no clear call; they are omitted. Calls follow the shape of the dose curve; as a rule, active = well fitted inhibition curve with a large enough effect; inconclusive = small, poorly fitted or top-dose-only effect, or effect the other way; inactive = flat fitted curve, though single readings scatter. The list shows a part of the results.
# Test: qHTS Assay for Modulators of miRNAs and/or Inhibitors of miR-21; also: nearly all actives have a fitted effect of over 55% in size
# Conditions: HeLa miR-21-FLuc reporter, luciferase luminescence, 48 h; actives lower the signal
# Procedure, shortened: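 Compounds were titrated across several concentrations (up to approximately 40 uM) and incubated 48 hours with HeLa miR-21-FLuc reporter cells (miR-21 target sequence downstream of FLuc, endogenous miR-21). Readout was firefly luciferase luminescence after lytic detection reagent.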
# Potency is read from the fitted curve at half-maximal effect.
row,Structure (SMILES),Potency
1,O=C(OCc1ccccc1)N1CCc2ccccc21,1.17 µM (active)
2,CC(=O)c1sc(N/N=C\c2ccc(N(C)C)cc2)nc1C,0.927 µM (active)
3,CCCNC(=O)c1c(Cl)cnn1-c1ccc(C)cc1,4.14 µM (active)
4,Fc1cccc(NCc2ccccc2-c2nnc(-c3ccccc3Cl)o2)c1,1.04 µM (active)
5,CCOC(=O)c1c(C)oc2c1c(C(c1ccccc1)N1CCOCC1)c(O)c1ccccc12 (stereo unspecified),3.69 µM (active)
6,O=C(Nc1ncccc1Cl)C1COc2ccccc2O1 (stereo unspecified),4.65 µM (active)
7,Oc1ccc(/C=N/Nc2ccc(C(F)(F)F)cn2)cc1O,10.4 µM (active)
8,O=[N+]([O-])c1ccccc1/C=C/c1ccc2ccccc2n1,1.31 µM (active)
9,Cc1cc(Cl)c2oc(C(=O)NCCC3CCCCO3)c(C)c2c1 (stereo unspecified),14.7 µM (active)
10,COc1ccc(C(=O)/C=C/Nc2ccc(C)cn2)cc1OC,1.65 µM (active)
11,CCC(C)(C)C1CCc2[nH]nc(C(=O)N/N=C(\C)c3ccco3)c2C1 (stereo unspecified),2.61 µM (active)
12,C(=N\Nc1cc(N2CCCCC2)ncn1)/c1ccco1,2.93 µM (active)
13,Cc1ccccc1OCCNC(=O)c1ccc2ccccc2n1,5.21 µM (active)
14,CCCCN1CCc2c([nH]c3ccc(C)cc23)C1=O,0.826 µM (active)
15,COc1ccc2c(c1)CC/C(=C/c1ccco1)C2=O,1.85 µM (active)
16,C/C(N)=C(/C#N)C(=O)CSc1ccccc1F,8.26 µM (active)

row,Structure (SMILES),Potency
1,Cc1c(-c2nsc(NC(=O)c3cccs3)n2)nnn1-c1ccc(Br)cc1,1.85 µM (active)
2,Cc1ccc(-c2ccc(/C=N/O)o2)cc1[N+](=O)[O-],16.5 µM (active)
3,O=C(COc1ccc(Cl)cc1Cl)NCc1ccco1,16.5 µM (active)
4,O=c1c2ccccc2nnn1COc1cccc(Cl)c1,13.1 µM (active)
5,CC(=O)c1c(C)nc(Nc2nc3ccccc3s2)nc1C,0.736 µM (active)
6,Cc1cc(C)n2c(Br)c(CSc3nc4ccccc4s3)nc2n1,4.14 µM (active)
7,CCc1ccc2oc(-c3cc(N=Cc4cccc(OC)c4O)ccc3O)nc2c1,0.656 µM (active)
8,O=C(NN=C1CCCC1)c1cccs1,1.65 µM (active)
9,Clc1ccc2nc(N3CCCCC3)sc2c1,2.07 µM (active)
10,O=C(c1cc(COc2ccc(F)cc2F)on1)N1C[C@H]2CC[C@H]1C2,13.1 µM (active)
11,Cc1ccc(CSc2ccc(-c3ccco3)nn2)cc1,6.56 µM (active)
12,C/C(CC(=O)NCc1ccccc1Cl)=N/NC(=O)c1ccccn1,8.26 µM (active)
13,CCOC(=O)N/N=C/c1c(C)nn(-c2ccccc2Cl)c1Cl,7.36 µM (active)
14,CC1(C)C=Cc2cc3ccc(=O)oc3cc2O1,13.1 µM (active)
15,CC(=O)Nc1ccc(-c2csc(NCc3ccco3)n2)cc1,4.14 µM (active)
